# Screens: PubChem, National Center for Advancing Translational Sciences (NCATS)
# Only some compounds are listed: those with a hit (about 12% of all), similar ones and a draw of the others.
# Sfp inh: Sfp phosphopantetheinyl transferase inhibition | Biochemical Sfp PPTase activity, qHTS | Potency, µM, for the others: largest response in the series, negative = inhibition, hits mostly inhibitors | 310,000 tested, 3.5% active | AID 1490;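 note: the enzyme is Sfp with the accession as filed and its product quenches rhodamine fluorescence; 0% = enzyme reaction without inhibitor and -100% = no enzyme wells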
#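 Reaction rates are the 30-min fluorescence difference (ex 525, em 598 nm) in wells containing 15 nM Sfp, 5 uM rhodamine-CoA and 12.5 uM BHQ-2-YbbR at pH 7.6 with 10 mM MgCl2.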
# G9a block: inhibitors of human histone lysine methyltransferase G9a; Q96KQ7; Potency, µM (top dose mostly 102 µM), for the others: at the highest dose activity, negative = inhibition, hits mostly inhibitors; 350,000 tested, 8.8% active; G9a H3K9 monomethylation, AlphaScreen, 2 h; note: % is set by controls: 0 for no effect and ±100 for the full control effect; nearly all actives have a fitted effect of over 75% in size
# Target sequence (Q96KQ7 913-1193 limits assumed): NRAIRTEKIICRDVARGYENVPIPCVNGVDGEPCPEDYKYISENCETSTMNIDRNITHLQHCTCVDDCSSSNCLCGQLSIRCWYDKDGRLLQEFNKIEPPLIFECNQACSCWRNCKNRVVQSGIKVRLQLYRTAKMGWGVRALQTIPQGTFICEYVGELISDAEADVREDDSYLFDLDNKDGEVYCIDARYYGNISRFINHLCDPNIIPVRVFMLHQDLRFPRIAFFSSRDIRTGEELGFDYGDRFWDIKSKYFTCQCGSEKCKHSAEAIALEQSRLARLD
#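 Methyltransferase reactions run at room temperature for 2 h (20 nM enzyme, 500 nM biotin-H3K9 peptide, 20 uM SAM) after a 15 min compound preincubation; product detected by AlphaScreen beads and anti-H3K9me1 antibody.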
# JMJD2A Tudor inh: blocks the human JMJD2A Tudor domain; Potency, µM (titrated, usually from 114 µM), for inactives: at the highest dose activity change, negative = inhibition, hits mostly inhibitors; AlphaScreen JMJD2A-Tudor / H3K4me3 peptide binding; O75164; 390,000 tested, 4.4% active; note: % is set by controls: 0 for no effect and ±100 for the full control effect; nearly all actives have a fitted effect of over 50% in size
# BAZ2B inh: inhibitors of human BAZ2B bromodomain; 360,000 tested, 4.4% active; AlphaScreen BAZ2B-H3K14Ac peptide displacement; Potency, µM (doses to about 114 µM), without a hit: at the top dose activity change, negative = inhibition, usual class: inhibitors; Q9UIF8; note: % is set by controls: 0 for no effect and ±100 for the full control effect; nearly all actives have a fitted effect of over 60% in size
#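 BAZ2B 50 nM plus b-H3(5-23)K14Ac 50 nM, PBS pH 7.4/0.01% Tween-20, 30 min RT; compound added (max 110 uM), 30 min RT; streptavidin donor/Ni-chelate acceptor beads 10 ug/mL final, 20 min dark; AlphaScreen read.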
# HP1b chromo inh: blocks HP1-beta chromodomain binding to methylated histone tails; P83916; AlphaScreen HP1-beta / biotin-H3K9me3 peptide binding; Potency, µM (series often up to 114 µM), without a hit: at the top dose activity change, negative = inhibition, most hits filed as inhibitors; 390,000 tested, 0.56% active; AID 540317; note: nearly all actives have a fitted effect of over 70% in size
# Target sequence (P83916 whole entry, looked up): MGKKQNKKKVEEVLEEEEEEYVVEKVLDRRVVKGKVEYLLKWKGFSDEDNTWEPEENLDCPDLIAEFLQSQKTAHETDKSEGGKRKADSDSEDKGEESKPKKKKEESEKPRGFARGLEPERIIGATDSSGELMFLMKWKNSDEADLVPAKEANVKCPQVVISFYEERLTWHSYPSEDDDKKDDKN
#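 AlphaScreen: HP1-beta (50 nM) preformed 30 min with biotin-H3(1-18)K9me3 peptide (50 nM) in PBS pH 7.4, 0.01% Tween-20. Compound added for 30 min at RT, then streptavidin donor/nickel chelate acceptor beads (10 ug/mL) for 30 min.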
# PLK1 PBD block: inhibitors of human PLK1 polo-box domain binding | P53350 | Plk1 PBD binding of FITC phosphopeptide, fluorescence polarization | Potency, µM, for the others: max response, negative = inhibition, hits mostly inhibitors | 360,000 tested, 2.8% active; note: series mostly up to about 57 µM; % is set by controls: 0 for no effect and ±100 for the full control effect; nearly all actives have a fitted effect of over 65% in size
# * = called active by the depositor; ? = inconclusive; · = not tested or not shown; [ ] = another dose, or the depositor's remark. Calls come from the whole dose curve; as a rule, active = well fitted curve in the direction sought with a large enough effect; inconclusive = small, poorly fitted or top-dose-only effect, or another doubt; inactive = no such curve, though single readings can be large; an effect the other way counts as inactive or inconclusive. Potency is the fitted concentration of half-maximal effect.
SMILES,Sfp inh,G9a block,JMJD2A Tudor inh,BAZ2B inh,HP1b chromo inh,PLK1 PBD block
CCCC1(C(=O)O)NC(c2ccccc2O)C2C(=O)N(Cc3ccccc3)C(=O)C21 (centres undefined),?,?,-13.8%,?,59.9%,-4.3%
COc1ccc(N=C2SCC(=O)N2c2ccc(OC)cc2)cc1,-1.3%,0.5%,-18.5%,4.7%,18.5%,-1.2%
O=C1CN(C(=O)COC(=O)c2ccc(N3CCCCCC3)c([N+](=O)[O-])c2)c2ccccc2N1,0.7%,39.8µM*,?,?,?,-8.7%
CC(C)(C)OC(=O)n1cc(CCO)c2ccccc21,·,11.4%[0.501 µM],-15.5%,0.9%,34.5%,3.8%
Cc1nc2ccc(NC(=O)COc3ccccc3C)cc2s1,31.6µM*,44.7µM*,-17.9%,5.4%,28.6%,1.2%
Clc1cccc(/C=N/Nc2ncnc3ccccc23)c1,-34.7%,·,?,35.5µM*,-7.0%,4.2%
Nc1nc(Nc2cccc(C(F)(F)F)c2)sc1C(=O)c1ccccc1,·,7.6%[59 µM],-14.3%,-3.4%,39.9%,·
COc1ccc(C(C)=O)cc1COC(=O)CCNS(=O)(=O)c1ccc(C)cc1,·,50.1µM*,-9.5%,8.4%,-0.7%,?
COc1ccc(-c2nn(-c3ccccc3)cc2/C=C2/SC(=S)N(CCC(=O)O)C2=O)cc1,-6.7%,39.8µM*,20µM*,17.8µM*,35.5µM*,21.2µM*
CC(=O)Nc1ccc(NC(=O)C(C)OC(=O)c2ccc(-n3cnnn3)cc2)cc1 (centres undefined),·,16.0%[2.33 µM],-24.8%,7.2%,26.7%,-4.8%
Cc1ccc(C(=O)O)cc1-c1ccc(C=C2C(=O)c3ccccc3C2=O)o1,-4.1%,17.8µM*,?,50.1µM*,39.8µM*,?
O=C(OCCN=C1NS(=O)(=O)c2ccccc21)C1CC(=O)N(c2ccc3ccccc3c2)C1 (centres undefined),21.9%,-23.6%[59 µM],-27.9%,-17.2%,39.2%,2.4%
CCN1CCN(c2ccc(S(=O)(=O)N3CCCCC3)cc2NC(=O)c2ccc([N+](=O)[O-])o2)CC1,·,35.5µM*,?,-31.7%,?,-14.8%
Nc1c(Cl)ncnc1N/N=C/c1cccnc1,50.1µM*,39.8µM*,?,-23.4%,9.8%,-6.9%
O=C(Nc1ccc(F)cc1)C(c1ccccc1)N1CCN(CC(=O)N2CCOCC2)CC1 (centres undefined),·,10µM*,-6.4%,5.7%,25.5%,-11.8%
Nc1nonc1-n1nnc(C(=O)N/N=C/c2cccc(Cl)c2)c1CN1CCCCCC1,·,·,-11.7%,·,48.7%,-11.0%
COc1cccc(C(=O)/C=C/Nc2ccc(S(=O)(=O)Nc3onc(C)c3C)cc2)c1,9.3%,?,-15.6%,?,19.2%,0.3%
CSc1cnc2c(=O)n(C)c(=O)[nH]c2n1,9.5%,4.8%[59 µM],-1.4%,7.0%,19.9%,-4.8%
O=C(c1ccc(F)cc1)N1CCOCC1,4.7%,21.3%,2.7%,1.5%,44.9%,4.8%
CCN(C(=O)Cc1cccs1)c1nnc(-c2cccnc2)s1,-11.1%,2.82µM*,-19.2%,?,33.8%,-2.6%
CCOC(=O)c1sc(NC(=O)CSc2nc3c(c(=O)n2-c2ccc(F)cc2)SCC3)c(C(=O)OCC)c1C,5.2%,-8.2%,·,-20.9%,·,·
CC(C)(Cc1ccc(O)cc1)NC(=O)SCc1ccccc1,8.0%,·,-10.4%,12.1%,39.2%,-7.8%
CN(C)CCCN1c2ccc([N+](=O)[O-])cc2CCc2cc([N+](=O)[O-])ccc21,·,·,17.8µM*,·,?,·
C/C(CC1CC(COCCC(C)C)OC1=O)=N\NC(N)=S (centres undefined),79.4µM*,7.4%[0.501 µM],?,?,22.3%,-1.1%
O=C(Nc1cc(S(=O)(=O)N2CCOCC2)ccc1O)c1ccco1,56.2µM*,41.7%[0.501 µM],-3.2%,-26.8%,-21.6%,29.9µM*
SMILES,Sfp inh,G9a block,JMJD2A Tudor inh,BAZ2B inh,HP1b chromo inh,PLK1 PBD block
CCN1CCN(CC(O)COC(C)C)CC1 (centres undefined),-5.8%,50.1µM*,-13.9%,0.0%,-3.9%,-8.1%
CCC[C@H](CN[C@@H](CNC)[C@H](C)CC)NCCc1cc(C(F)(F)F)cc(C(F)(F)F)c1,20.0%,-4.9%,-23.4%,-8.9%,38.6%,4.5%
CC(C)=CCC/C(C)=C/Cc1c(O)ccc(C(=O)/C=C/c2ccc(O)cc2)c1O,15.8%,?,?,?,-9.9%,13.4%
C[C@@H](/C=C/c1ccc2ccccc2c1)C1COC(=O)C[C@H]1O (some centres undefined),-12.2%,·,-15.9%,·,38.2%,·
CCOC(=O)c1ccccc1OCc1cc(C2Nc3ccccc3C(=O)N2c2cccc3ccccc23)ccc1OC (centres undefined),·,·,-3.1%[57.1 µM],·,-7.9%[57 µM],·
COc1ccc(-c2csc(NC(=O)CSc3n[nH]c(C)n3)n2)cc1,-0.4%,6.0%[59 µM],-14.7%,-14.4%,15.0%,-28.6%
COc1ccc(O)c(/C=C2/SC(=S)N(Cc3ccccc3)C2=O)c1,?,4.47µM*,39.8µM*,31.6µM*,?,-5.7%
CCc1ccc(NC(=O)c2[nH]c(C)c(C(C)=O)c2C)cc1,-7.2%,1.0%,-32.2%,?,-22.1%,-8.7%
Cc1cccc(C)c1OCC(O)CNC(C)C (centres undefined),6.3%,?,-2.2%,?,24.9%,-3.6%
CC(C)CCNC(=O)C(NS(=O)(=O)c1ccc2c(c1)c(=O)n(C)c(=O)n2C)c1ccccc1 (centres undefined),-15.0%,8.91µM*,-14.2%,8.4%,56.4%,-25.8%
CC(C)Cc1cc(C(=O)O)n[nH]1,1.8%,-49.4%[12.7 µM],25.1µM*,50.1µM*,1.4%,-2.9%
Cc1cc(SCC(=O)NCc2ccc(Cl)cc2)nc(=O)[nH]1,·,3.3%[59 µM],-1.9%,1.8%,39.9%,·
CN(C)S(=O)(=O)c1ccc(C(=O)Nc2nnc(SCc3ccccc3)s2)cc1,4.9%,-29.1%[59 µM],-10.7%,3.7%,40.5%,-5.6%
CC(CCN1CCOCC1)c1ccccc1 (centres undefined),-17.4%,11.2µM*,22.4µM*,?,?,-7.6%
O=C(Nc1nnc(CCN2CCCCC2)s1)c1ccccc1,-3.7%,-5.3%[59 µM],0.7%,-27.3%,28.3%,5.3%
COc1cccc(OC)c1C(=O)NC(C)c1ccccc1 (centres undefined),3.9%,-1.9%[59 µM],-10.8%,-0.5%,29.1%,-1.7%
COc1ccc(-c2cc(C)no2)cc1S(=O)(=O)NCCc1ccco1,21.4%,6.9%[0.0925 µM],79.4µM*,?,-30.5%,?
